Bioassay records: PubChem, The Scripps Research Institute Molecular Screening Center
FBW7 activator = activators of human E3 ligase FBW7. Q969H0. AlphaScreen FBW7–phospho-cyclin E peptide binding, activator screen. normalized activity (activation), % at 26.1 µM. actives 0.13% (n = 650,000); in the data active means normalized activity above about 1.9%;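 further: purified mutant Fbw7 with reduced substrate affinity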
GPR151 activ = activates the human receptor GPR151 | Q8TDV0 | PathHunter beta-arrestin GPR151 cells, luminescence | activation, % at 11.2 µM | actives 1% (n = 650,000); in the data active means activation above about 4.9%;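 further: 0% = median of compound wells and 100% = cells with positive control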
MITF primary = human MITF inhibition, primary screen; O75030; AlphaScreen MITF homodimerization, bead proximity signal; inhibition, % at 2.6 µM; actives 0.91% (n = 650,000); AID 1259374; in the data active means inhibition above about 50%;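 further: 0% = vehicle wells with protein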
Target sequence (O75030 whole entry, looked up): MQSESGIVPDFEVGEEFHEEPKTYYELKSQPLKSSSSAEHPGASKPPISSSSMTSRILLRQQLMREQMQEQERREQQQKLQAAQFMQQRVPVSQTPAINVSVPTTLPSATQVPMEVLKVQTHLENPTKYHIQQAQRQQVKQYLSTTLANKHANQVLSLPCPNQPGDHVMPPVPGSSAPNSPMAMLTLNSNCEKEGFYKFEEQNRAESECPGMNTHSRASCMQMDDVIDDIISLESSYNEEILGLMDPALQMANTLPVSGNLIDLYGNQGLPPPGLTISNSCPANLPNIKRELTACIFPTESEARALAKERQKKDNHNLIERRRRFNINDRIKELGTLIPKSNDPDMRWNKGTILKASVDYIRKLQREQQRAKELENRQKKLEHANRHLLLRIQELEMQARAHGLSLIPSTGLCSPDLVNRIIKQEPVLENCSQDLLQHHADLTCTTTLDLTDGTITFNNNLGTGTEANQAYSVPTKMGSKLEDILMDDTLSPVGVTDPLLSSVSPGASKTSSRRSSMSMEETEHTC
TEAD-YAP inh = TEAD-YAP interaction inhibition. actives 1.4% (n = 640,000). HEK-TIYL cells, TEAD-Gal4/YAP UAS-luciferase luminescence. inhibition, % at 9.12 µM. AID 1259422; in the data active means inhibition above about 32%;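 further: 0% = median of test compound wells and 100% = reference inhibitor wells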
Numbers without * were called inactive. Rows were chosen to be rich in hits. Some 3.5% of all compounds tested hit in one or more screens of this group.

SMILES | FBW7 activator | GPR151 activ | MITF primary | TEAD-YAP inh
COc1ccc(CCNc2ncnc3ccc(I)cc23)cc1OC | 0 | 4 | 9 | 74*
Clc1cccc(-c2cnc3ccc(NC4CCOCC4)nn23)c1 | 0 | 0 | -11 | 34*
COc1ccc(C2(O)CC(C(F)(F)F)=NN2C(=O)COc2ccccc2)cc1 (stereo unspecified) | 0 | 0 | 1 | -6
Cc1nnc(SCC(=O)N/N=C/c2c[nH]c3ccccc23)n1-c1ccccc1 | 0 | 1 | 12 | 1
O=[N+]([O-])c1cccc(/C=N/Nc2ccccn2)c1O | 0 | 4 | 94* | 78*
CCCn1cc(NC(=O)c2cc3ccccc3o2)cn1 | 0 | -1 | -9 | -55
Cc1ccc2c(c1)C=C/C(=C\c1cccc[n+]1C)N2C | 0 | 1 | 12 | 84*
Cc1cc(C(=O)N2CCCC(c3nc(-c4ccncc4)ncc3-c3ccccc3C)C2)no1 (stereo unspecified) | 0 | 1 | -7 | 58*
COc1cccc(Nc2nc(N3CCN(c4cccc(Cl)c4)CC3)nc3c2cnn3C)c1 | 0 | 1 | 10 | 1
CC(=O)Nc1nnc(SCC(=O)Nc2nnc(C(C)C)s2)s1 | 0 | -1 | 6 | 7
NC(=O)c1cccc(Nc2nccc(-c3cccc(Nc4ccccc4)c3)n2)c1 | 1 | 0 | 12 | 11
N#C/C(=C/c1ccc(-c2ccc([N+](=O)[O-])cc2)o1)C(N)=O | 2.4* | 0 | 12 | 15
CCOc1ccccc1N1CCN(Cc2cc(OC)c(O)c(OC)c2)CC1 | 0 | 1 | 27 | -2
Fc1ccc(C2Nc3ccc(OC(F)(F)F)cc3C3C=CCC32)cc1 (stereo unspecified) | 0 | 0 | 8 | 2
CCOc1ccc(Br)cc1C(=O)N/N=C/c1ccc2c(c1)OCO2 | 0 | -1 | 7 | 33*
Cc1c(C(=O)NCCN2CCOCC2)sc2ncn(CC(=O)N3CCCCC3)c(=O)c12 | 0 | -2 | 7 | 3
Cn1nccc1C(=O)NCC1Cc2cc(-c3ccsc3)cc(Cl)c2O1 (stereo unspecified) | 0 | 2 | 6 | 0
O=C(Nc1ccc(Nc2cc(-n3ccnc3)ncn2)cc1)c1cccc2ccccc12 | 0 | 0 | 2 | 34*
COc1cccc2c1OC1(CCC(C)CC1)N1N=C(c3ccc(C)o3)CC21 (stereo unspecified) | 0 | -3 | 10 | 33*
Cc1cc(N2CCOCC2)nc2ccc(NC(=O)c3ccncc3)cc12 | 0 | 0 | 6 | 49*
O=C(Nc1ccc2oc(-c3cc(Br)ccc3Cl)nc2c1)c1ccc([N+](=O)[O-])o1 | 0 | 1 | 6 | 14
O=c1cc(-c2ccc(O)c(O)c2)oc2cc(O)c(C3OC(CO)C(O)C(O)C3O)c(O)c12 (stereo unspecified) | 0 | -1 | 74* | 3
CC(C)Oc1ccc(C(=O)NCCCCCC(=O)O)cc1 | 1 | 0 | 5 | 39*
Cc1ccc2nc3c(cc(C(N)=O)c(=N)n3CCc3ccccc3)c(=O)n2c1 | 0 | -1 | 5 | 39*
CC(=O)c1cccc(NC(=O)Nc2cccnc2)c1 | 0 | 0 | 6 | 33*
SMILES | FBW7 activator | GPR151 activ | MITF primary | TEAD-YAP inh
COc1ccc(C2(CC(=O)N3CC4CCCC3C4)CC(=O)N(C)C2=O)cc1 (stereo unspecified) | 0 | 1 | -12 | -7
C=CCN1CCN(C(c2ccc(Cl)cc2)c2nnnn2Cc2ccco2)CC1 (stereo unspecified) | 0 | -1 | 3 | 6
COc1cc2nc(Nc3ccc(N4CCOCC4)cc3)nc(NC3CC3)c2cc1OC | 0 | 1 | 22 | -2
CCOC(CNC(=O)c1ccc2c(c1)nc(C)n2-c1ccc(F)cc1F)OCC | 0 | 0 | 1 | -2
CC(C)(C)c1ccc(Cn2cnc3sc4c(c3c2=O)CCCC4)cc1 | 0 | 1 | -2 | 62*
CC(Oc1ccc2c(c1)OCO2)C(=O)NNC(=O)Nc1cccc(Cl)c1Cl (stereo unspecified) | 0 | 0 | -18 | 5
Clc1ccccc1CCNc1ncnc2ccccc12 | 0 | 0 | 11 | 35*
CCCCn1c2ccccc2c2nc3cc(OC)c(OC)cc3nc21 | 2 | -1 | -5 | 3
CCOC(=O)c1c(NC(=O)/C=C/C(=O)O)sc(C)c1-c1ccc(Cl)cc1 | 0 | 0 | 10 | 41*
C=CCOc1ccc(C(=O)N2CCc3c(nc(N4CC(C)OC(C)C4)[nH]c3=O)C2)cc1 (stereo unspecified) | 7.4* | 0 | -1 | -3
CCOC(=O)C1=C(c2ccccc2)N=c2s/c(=C\c3ccc4c(c3)OCO4)c(=O)n2C1c1cc(C(C)C)c(OC)cc1C (stereo unspecified) | 2.7* | -1 | 18 | -3
O=C1N(Cc2cccc(Cl)c2)C[C@@H]2C[C@@H](c3ccc4c(c3)OCCO4)N3CCC[C@@]123 | 0 | 0 | -3 | 12
Cc1ccc(SC(C)C(=O)NC2CCCC2)cc1 (stereo unspecified) | 1 | -1 | 2 | 14
CCOC(=O)c1nc(-c2ccccc2)oc1C(F)(F)F | 0 | 0 | 10 | 2
CN1CCN(Cc2cc(Cl)c3cccnc3c2O)CC1 | -1 | 0 | 79* | 54*
O=P(CCO)(c1ccccc1)c1ccccc1 | 0 | -2 | 17 | 1
CCOc1ccccc1OCC(=O)NC(C)c1ccccc1 (stereo unspecified) | 1 | -2 | 16 | -17
Cc1ccc(N(CC(=O)NC2CC3CCC2C3)S(C)(=O)=O)cc1Cl (stereo unspecified) | 0 | 2 | 11 | 5
O=C(O)c1ccc2c(c1)NC(=O)c1ccccc1S2(=O)=O | 1.9* | -2 | -2 | -4
COc1ccc(-c2csc3ncnc(N4CCN(c5ccccn5)CC4)c23)cc1 | 0 | 3 | -6 | -2
Cc1cc(SCC(=O)N2CCCC2)nc(=O)[nH]1 | 0 | 1 | 2 | -7
COc1cccc(C(=O)Nc2nc3c(OC)cccc3s2)c1OC | 0 | 0 | 5 | -24
N#Cc1c(NC(=O)CSc2ncn[nH]2)sc2c1CCCCC2 | 0 | -5 | -5 | 68*
O=C(OCc1ccccc1)N1CCN2C(=O)[C@@H]3CCCN3C(=O)[C@H]2C1 | 0 | 1 | 2 | -5
CC1CN(C(=O)/C(=C/c2cn(-c3ccccc3)nc2-c2ccc(Cl)cc2)NC(=O)c2ccccc2)CC(C)O1 (stereo unspecified) | 0 | 0 | -2 | -8
SMILES | FBW7 activator | GPR151 activ | MITF primary | TEAD-YAP inh
C=CCc1cccc(/C=N/NC(=O)c2ccccc2OC)c1O | 0 | 0 | 8 | -15
COCCNc1ccc2ncc(-c3ccc(O)c(OC)c3)n2n1 | 0 | 1 | -2 | 55*
COc1ccc2cc3c(N)nn(C(=O)c4cccc(F)c4)c3nc2c1 | 0 | 0 | 8 | 29
C/C(=N/NC(=O)c1ccc([N+](=O)[O-])cc1)c1ccc(O)cc1O | -1 | -1 | -7 | 84*
O=[N+]([O-])c1cc(-c2cnc3ccccc3n2)ccc1N1CCCCCC1 | 1 | -1 | 15 | 71*
CC(C)CCN1C(=O)c2cccc3c(N)ccc(c23)C1=O | 2.1* | 0 | 5 | -62
CCCc1cc(=O)[nH]c2nnc(SCC(=O)Nc3ccccc3)n12 | 1 | -2 | 18 | 3
Cc1ccc(C(=O)C[n+]2cc(-c3ccc(C)cc3)n3c2CCCCC3)cc1 | 0 | -1 | 10 | 86*
N#CCSc1ccc2nnc(-c3ccccn3)n2n1 | 3.8* | 0 | 7 | -8
